The structures appear in SMILES notation. Among all 280,000 compounds or so, about 1,100 (0.39%) were called active. About 7% were inconclusive and are not listed. Calls come from the whole dose curve; as a rule, active = well fitted inhibition curve with a large enough effect; inconclusive = small, poorly fitted or top-dose-only effect, or effect the other way; inactive = flat fitted curve, though single readings scatter. Shown is part of a subset that was picked to be rich in actives. Where a call stands in place of a potency, no number is given.
Potency is the fitted concentration of half-maximal effect.

The target in this assay is Microtubule-associated protein tau (Homo sapiens) (UniProt P10636). Put plainly: qHTS for Inhibitors of Tau Fibril Formation, Fluorescence Polarization. Note: nearly all actives have a fitted effect of over 55% in size. The following applies: K18 P301L tau heparin fibrillization, Alexa594 FP, 6 h; series mostly up to 57.7 µM. From the text: NIH Molecular Libraries Probe Production Network [MLPCN]
Chain of Microtubule-associated protein tau (Homo sapiens) (P10636 561-689 P618L limits assumed): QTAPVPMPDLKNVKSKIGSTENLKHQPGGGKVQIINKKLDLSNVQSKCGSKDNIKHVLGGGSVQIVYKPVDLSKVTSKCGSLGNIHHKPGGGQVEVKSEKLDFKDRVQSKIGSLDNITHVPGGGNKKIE
NIH Chemical Genomics Center [NCGC]
Assay Provider: Carlo Ballatore, University of Pennsylvania
The microtubule-associated protein tau is an abundant protein in the axons of neurons that stabilizes microtubules. With its ability to modulate microtubule dynamics, tau contributes directly or indirectly, to key structural and regulatory cellular functions. Particularly important is the influence tau exerts on axonal transport, which allows signaling molecules, trophic factors and other essential cellular constituents to travel along the axons. Under pathological conditions, tau becomes sequestered into insoluble aggregates called neurofibrillary tangles. This phenomenon is believed to have pathological consequences by promoting axonal transport deficits that ultimately lead to synaptic dysfunction and neuronal loss. To identify inhibitors of tau aggregation, a heparin-induced tau fibril formation assay was used that employed a recombinantly expressed fragment of tau, K18 (Q242-E372), bearing a P301L mutation (Gustke et al. 1994; Hong et al. 1998).
Gustke, N., B. Trinczek, et al. (1994). "Domains of tau protein and interactions with microtubules." Biochemistry 33(32): 9511-22.
Hong, M., V. Zhukareva, et al. (1998).
Li, W. and V. M. Lee (2006). "Characterization of two VQIXXK motifs for tau fibrillization in vitro." Biochemistry 45(51): 15692-701.
von Bergen, M., S. Barghorn, et al. (2001). "Mutations of tau protein in frontotemporal dementia promote aggregation of paired helical filaments by enhancing local beta-structure." J Biol Chem 276(51): 48165-74.
NCGC Assay Protocol Summary:
For screening, 2 uL/well human K18 P301L (15 uM unlabeled and 0.24 uM Alexa 594-labeled tau final concentrations) in reagent buffer (100 mM sodium acetate pH 7) was dispensed into black solid 1536-well plates (Grenier) using a solenoid-based dispenser. Following transfer of 23 nL compound or DMSO vehicle by a pin tool, 2 uL/well heparin (20 uM final concentration) in reagent buffer was added and the plate centrifuged 15 s at 1000 RPM. Plates were incubated 6 hr at 37 C and then 1 uL/well ThT (30 uM final concentration) was added. After a 1 hr ambient incubation, the plates were read by an Envision (Perkin Elmer) to monitor Alexa 594 FP (555 nm excitation and 632 nm emission).
Keywords: NIH Roadmap, MLPCN, MLI, MLSMR, NCGC, qHTS, tau, tauopathies, Alzheimer's disease, fibril, neurodegeneration, aggregation
As for `CC[N+](C)(CC)CCC[n+]1c(-c2ccccc2)c2cc(N)ccc2c2ccc(N)cc21`, the Potency is 6.31 µM (active).
In the case of `CN(C)[C@@H]1C(=O)C(C(N)=O)=C(O)[C@@]2(O)C(=O)C3=C(O)c4c(O)cccc4[C@@](C)(O)C3CC12` (stereo not given in full) it was “inactive”; in that of `c1ccc2sc(SNC3CCCCC3)nc2c1`, “inactive”.
In the case of `CCCN(C/C=C/I)C1CCc2ccc(O)cc2C1` (stereo not given) it was “inactive”; in that of `CO[C@@H]1C[C@@H](C[C@H]2CC[C@H](C)[C@@H]([C@@H](C)C(=O)O)O2)O[C@]2(O[C@](C)([C@H]3CC[C@@](C)(C4OC([C@H]5O[C@@](O)(CO)[C@H](C)C[C@@H]5C)C[C@@H]4C)O3)C[C@H]2C)[C@@H]1C` (stereo not given in full), “inactive”.

Source of the values: PubChem BioAssay AID1468 (National Center for Advancing Translational Sciences (NCATS), 2008).
